From PubChem BioAssay AID1851 (National Center for Advancing Translational Sciences (NCATS), 2009)
Among all 16,000 compounds or so, about 2,600 (16%) were called active. Roughly 20% stayed inconclusive and do not appear here. Calls come from the whole dose curve; as a rule, active = well fitted curve in the direction sought with a large enough effect; inconclusive = small, poorly fitted or top-dose-only effect, or effect the other way; inactive = no such curve, though single readings can be large or run the other way. Not all results are given here. The source holds several records for some structures; these can differ, active in one and inactive in another.

What follows are compounds tested against Cytochrome P450 2D6 (Homo sapiens) (UniProt P10635) (assay: Cytochrome panel assay with activity outcomes). Settings: recombinant CYP, pro-luciferin dealkylation, luminescence, p450-cyp2d6; series mostly up to 57.1 µM; activity, negative = inhibition: at the top concentration.
Sequence of Cytochrome P450 2D6 (Homo sapiens) (P10635 whole entry, looked up): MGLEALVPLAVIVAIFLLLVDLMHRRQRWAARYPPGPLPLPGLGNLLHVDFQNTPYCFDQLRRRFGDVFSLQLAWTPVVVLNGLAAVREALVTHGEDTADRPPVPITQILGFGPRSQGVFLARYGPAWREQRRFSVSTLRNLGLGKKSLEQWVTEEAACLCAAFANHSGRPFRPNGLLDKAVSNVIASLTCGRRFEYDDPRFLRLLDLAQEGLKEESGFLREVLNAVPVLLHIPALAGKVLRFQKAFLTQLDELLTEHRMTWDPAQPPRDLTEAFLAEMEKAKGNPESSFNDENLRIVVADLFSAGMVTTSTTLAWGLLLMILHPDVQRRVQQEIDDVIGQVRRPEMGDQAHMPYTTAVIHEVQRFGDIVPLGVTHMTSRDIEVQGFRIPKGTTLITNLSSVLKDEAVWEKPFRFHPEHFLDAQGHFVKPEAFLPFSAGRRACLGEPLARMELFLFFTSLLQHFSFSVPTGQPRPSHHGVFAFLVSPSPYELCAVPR
% is set by controls: 0 for no effect and ±100 for the full control effect.

Row | SMILES | activity, negative = inhibition | AC50
1 | CN(C(=O)Cn1nnc(-c2cccc(C(F)(F)F)c2)n1)C1CCCCC1 | 27.7% (inactive) | 
2 | CCOc1ccc(-n2ccnc2SCC(=O)Nc2nnc(C)s2)cc1 | 0.439% (inactive) | 
3 | COc1ccc(NC(=O)N2CC3(CCN(C(=O)c4csnn4)CC3)C2)cc1 | 2.53% (inactive) | 
4 | O=[N+]([O-])c1cccc(/C=N/Nc2cc(Cl)nc(-c3ccccc3)n2)c1 | 13.8% (inactive) | 
5 | COc1ccc(-n2c(CNC(=O)c3cc(OC)c(OC)c(OC)c3)n[nH]c2=S)cc1 | -2.75% (inactive) | 
6 | CC(C)c1cccc2nc3c(c(C(C)(C)C)c12)Cn1c-3cccc1=O | -17.1% (inactive) | 
7 | O=c1c(-c2cccs2)nc2cncnc2n1-c1ccccc1 | -5.51% (inactive) | 
8 | COc1ccc(Nc2nc(N3CCCCC3)c3ccccc3n2)cc1 |  | 1.58 µM (active)
9 | Cn1c(SCC(=O)c2ccc3c(c2)Cc2ccccc2-3)nnc1-c1ccccc1 | -15% (inactive) | 
10 | O=P(O)(O)O[C@@H]1O[C@H](CO)[C@@H](O)[C@H](O)[C@@H]1O | 9.85% [at 11.4 µM] (inactive) | 
11 | CCN(C(=O)COc1cc(=O)n(C)c2ccccc12)c1cccc(Cl)c1 | 6.79% (inactive) | 
12 | CCN(c1ccccc1)S(=O)(=O)c1ccc(NC(=S)NC(=O)c2cccs2)cc1 | -14.7% (inactive) | 
13 | O=C1CC(=Nc2ccccc2)NN1c1ccccc1 | -10.4% (inactive) | 
14 | COc1ccc(OC)c(NC(=O)c2c3c(nc4ccccc24)CCC3)c1 | -23.5% (inactive) | 
15 | CCOc1cc(/C=N/O)cc(Cl)c1OC | -0.0031% (inactive) | 
16 | CCOc1ccccc1Oc1c(C)oc2cc(OC(=O)c3ccco3)ccc2c1=O | -2.7% (inactive) | 
17 | C=CC[C@@H]1C=C[C@H](ON=C(C)C)[C@H](CO)O1 | 9.56% [at 11.4 µM] (inactive) | 
18 | O=C(O)c1ccccc1Nc1ccccc1 | -2.44% (inactive) | 
19 | O=C(/C=C\NCC(=O)c1ccccc1)c1ccccc1 | -15.4% (inactive) | 
20 | Cc1ccc(C(CC(N)=O)c2ccco2)cc1 (configuration not stated) | 1.48% (inactive) | 
21 | Cc1ccc(S(=O)(=O)NCC2CCC(C(=O)O)CC2)cc1 (configuration not stated) | 17.3% (inactive) | 

Row | SMILES | activity, negative = inhibition | AC50
22 | CN(Cc1ccco1)c1ncncc1-c1cccnc1 | -2.43% (inactive) | 
23 | O=[N+]([O-])c1cccnc1N1CCOCC1 | -5.33% (inactive) | 
24 | NC(=O)Nc1n[nH]c(-c2ccccc2)n1 | 9.86% [at 11.4 µM] (inactive) | 
25 | CC(=O)NCCNc1nc(-c2ccccc2C)nc2ccccc12 |  | 5.01 µM (active)
26 | CCC(C)(C(=O)NC1CCCC1)N(Cc1ccco1)C(=O)c1ccccn1 (configuration not stated) | 17.4% (inactive) | 
27 | COc1cccc(OC)c1OCCNC[C@@H]1COc2ccccc2O1 |  | 251 nM (active) and inactive
28 | N[C@@H](COP(=O)(O)O)C(=O)O | 13.7% (inactive) | 
29 | Cc1cccc(C2NC(=O)c3c(sc(C)c3C)N2)c1O (configuration not stated) | -12.8% (inactive) | 
30 | OC[C@@H]1O[C@@H](n2cnc3c(NC4CCCCC4)ncnc32)[C@@H](O)[C@H]1O | -1.5% (inactive) | 
31 | O=S(=O)(NCc1cc(-c2ccc(Cl)cc2)no1)c1ccc(Cl)cc1 |  | 0.631 µM (active)
32 | CC(C)C(=O)C(C)(C)CCc1ccccn1 | 8.85% [at 11.4 µM] (inactive) | 
33 | O=C1C=C(Nc2nc(C(=O)O)cc(=O)[nH]2)c2ccccc2C1=O | -6.72% [at 11.4 µM] (inactive) | 
34 | OC[C@@H]1NC[C@@H](O)[C@H]1O | 7.62% (inactive) | 
35 | Cc1ccc(CSC(N)=Nc2ccccc2)cc1C |  | 0.794 µM (active)
36 | c1csc(CNc2ncnc3ccc(-c4ccoc4)cc23)c1 |  | 15.8 µM (active)
37 | O=[N+]([O-])c1ccc(/C=N/N/C(=N/c2ccccn2)c2ccccn2)cc1 | -12.1% (inactive) | 
38 | O=C(OCCCN1CCCCC1)c1ccc(O)cc1 |  | 5.62 µM (active)
39 | COc1ccccc1N1CCN(c2nc(-c3ccccc3)cc(C(F)(F)F)n2)CC1 | -3.52% (inactive) | 
40 | NNC(=O)[C@@H](O)[C@H](O)[C@H](O)CO | 17.4% [at 11.4 µM] (inactive) | 
41 | O=c1cc(CO)oc(CN2CCCC2)c1O | -7.9% (inactive) | 
42 | CCCn1c(=O)c2[nH]c(C3CCCC3)nc2n(CCC)c1=O | -6.79% (inactive) | 

Row | SMILES | activity, negative = inhibition | AC50
43 | O=C(O)c1nn(-c2ccccc2)ccc1=O | 2.59% (inactive) | 
44 | O=C(O)C1CCN(c2ncnc3ccc(-c4ccccc4C(F)(F)F)cc23)CC1 | -1.69% (inactive) | 
45 | COc1ccccc1CNc1ccnc(-c2cccc(C#N)c2)n1 |  | 25.1 µM (active)
46 | O=C(Nc1c[nH]c(=O)[nH]c1=O)Oc1ccccc1 | -9.58% [at 11.4 µM] (inactive) | 
47 | c1ccc(NN(Cc2cnccn2)c2ccccc2)cc1 | -16.2% [at 11.4 µM] (inactive) | 
48 | CCOC(=O)CSc1ncc(OC)c(Sc2ccc(Cl)cc2)n1 | -24.8% (inactive) | 
49 | Cc1ccc2c(c1)N[C@H](c1ccc(C(=O)O)cc1)c1cccn1-2 | -2.93% [at 11.4 µM] (inactive) | 
50 | CC/C(=N/Nc1ccccc1)c1cnnc(SC)n1 |  | inactive
51 | C[C@@]12CCC(=O)C=C1CC[C@H]1[C@@H]2[C@@H](O)C[C@]2(C)[C@@H]1CC[C@@]2(O)C(=O)COC(=O)C1CCCC1 | 8.32% [at 11.4 µM] (inactive) | 
52 | N#CCCn1nnc2ccccc21 | -4.37% (inactive) | 
53 | Cc1nn(CCc2n[nH]c(=S)n2-c2ccc(F)c(Cl)c2)c(C)c1[N+](=O)[O-] | -1.51% (inactive) | 
54 | Cc1cc(/C=C(/C#N)C(=O)Nc2ccccc2)c(C)n1-c1cccnc1 | 3.42% (inactive) | 
55 | CCN1C(=O)C(O)(C2COC(C)(C)CC2=O)c2ccccc21 (configuration not stated) | -0.608% (inactive) | 
56 | O=C(NCCC[N+]1=CC=N[C@H]1c1ccccc1)N1CCCc2nc(-c3ccc(Br)cc3)ccc21 |  | 0.0794 µM (active)
57 | COc1ccc2c(c1)nc(SCC(=O)c1ccc(Br)s1)n2C |  | 5.01 µM (active)
58 | Cn1ncc2c(NCCc3ccccc3)nc(Cl)nc21 |  | 0.126 µM (active)
59 | CCOC(=O)c1c(NC(=O)c2c(C)noc2C)sc2c1CCCCC2 | -6.35% (inactive) | 
60 | CCOc1ccc(-c2nnc3ccc(SCC(=O)NCc4ccco4)nn23)cc1 | -3.12% (inactive) | 
61 | N#Cc1ccc(CN2CCC3(CC2)CCN(S(=O)(=O)c2ccccc2)CC3)cc1 | -7.01% (inactive) | 
62 | O=C(c1cccs1)n1nc(-c2ccc(Cl)cc2)nc1NCc1ccco1 | -9.76% (inactive) | 
